# Only some compounds are listed: those with a hit (about 9.9% of all), similar ones and a draw of the others.
# SW480 rereplic = inducers of DNA re-replication in SW480 colon cancer cells | SW480 DNA re-replication, Hoechst DNA content imaging, 48 h | Potency, µM (doses to about 46.1 µM), for the others: at the highest dose re-replication activation, usual class: activators | actives 1.8% (n = 340,000) | AID 624297; also: potency is read from the fitted curve at half-maximal effect; % of control where 0% means no effect; nearly all actives have a fitted effect of over 55% in size
#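 Compounds, transferred as 23 nL by pin tool, were incubated with cells for 48 hr; DNA content per nucleus was then quantified by Hoechst staining and fluorescence plate imaging.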
# KB-3-1 cytotox = KB-3-1 parental cell cytotoxicity. Potency, µM (doses to about 46.1 µM), actives largely listed as cytotoxic. actives 1.4% (n = 400,000). AID 1347075. KB-3-1 viability, CellTiter-Glo ATP luminescence, 72 h; also: potency is read from the fitted curve at half-maximal effect; % is scaled to controls: 0 for no effect and ±100 for the full control effect; nearly all actives have a fitted effect of over 60% in size
#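 Screening of KB-3-1 cells (DMEM, 10% FBS, phenol-red free) ran from lowest to highest compound concentration; after 72 h at 37 °C viability was read luminescently and curves fitted.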
# IL-1B inflam inh = blocks inflammasome-driven IL-1 beta release; THP-1 LPS/ATP IL-1B secretion, AlphaLISA, 16 h; active compounds read low; activity change, % at 57.5 µM; actives 4.7% (n = 360,000); in the data active = activity change below about -50%; inconclusive = mostly about -30% to -49%; also: % is scaled to controls: 0 for no effect and ±100 for the full control effect
#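 Secreted IL-1B measured by AlphaLISA bead assay after 16 h compound exposure of THP-1 cells; compounds (final up to 57.5 uM) added 1 h before LPS (250 ng/mL) and ATP (1.25 mM) stimulation; lower signal means less secretion.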
# MCF10A rereplic = induces DNA re-replication in MCF 10a normal breast cells; MCF 10A DNA re-replication, Hoechst nuclear intensity, 48 h; Potency, µM (highest dose often 46.1 µM), for inactives: top-dose activity, positive = re-replication, hits mostly activators; actives 2.9% (n = 350,000); AID 624296; also: potency is read from the fitted curve at half-maximal effect; % of control where 0% means no effect; nearly all actives have a fitted effect of over 50% in size
# KB-V1 cytotox = KB-V1 MDR subline cytotoxicity; KB-V1 MDR cells viability, CellTiter-Glo, 72 h; Potency, µM (top dose mostly 46.1 µM), actives largely listed as cytotoxic; actives 3.4% (n = 400,000); AID 1347076; also: potency is read from the fitted curve at half-maximal effect; % is scaled to controls: 0 for no effect and ±100 for the full control effect; nearly all actives have a fitted effect of over 60% in size
#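 KB-V1 MDR subline cells in DMEM (phenol-red free, 10% FBS) exposed to compounds in qHTS concentration series for 72 h at 37 degrees C. Viability read by CellTiter-Glo luminescence; concentration-effect curves fitted after normalization and correction.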
# Numbers without * were called inactive; i = inactive; ? = inconclusive; nt = no result given. Unless noted, calls follow the shape of the dose curve; as a rule, active = well fitted curve in the direction sought with a large enough effect; inconclusive = small, poorly fitted or top-dose-only effect, or another doubt; inactive = no such curve, though single readings can be large; an effect the other way counts as inactive or inconclusive.
SMILES,SW480 rereplic,KB-3-1 cytotox,IL-1B inflam inh,MCF10A rereplic,KB-V1 cytotox
Cc1cc(C(=O)Nc2ccc(F)cc2C)n(-c2ccccc2)n1,-2%,i,-11,-3%,i
CCOC(=O)c1c(NC(=O)C2c3ccccc3Oc3ccccc32)sc(C)c1C,nt,i,nt,nt,i
CC(C)C(=O)Nc1cccc2nsnc12,2%,i,11,-2%,i
Cc1nn(Cc2c(F)c(F)c(F)c(F)c2F)c(C)c1NC(=O)c1nn(C)cc1[N+](=O)[O-],5%,i,36,?,?
Cc1ccc(CCC(=O)Nc2ccccc2C(=O)O)o1,-11%,i,-4,-4%,i
COc1ccc(CN(C(=O)c2nsc(Cl)c2Cl)C(C(=O)NC2CCCC2)c2ccc(C)cc2)cc1 (stereo not drawn),?,?,-22,?,?
C=CS(=O)(=O)c1c2cc(OC)ccc2nc2ccc(OC)cc12,21µM*,?,-98*,?,21µM*
Cc1ccc(-c2nnn(CCOc3cccc(Br)c3)n2)cc1,nt,i,0,13%,i
COC(=O)c1c(NC(=O)c2c(-c3ccccc3Cl)noc2C)sc2c1CCC2,4%,i,0,14%,?
O=C(O)c1ccccc1N=Nc1ccc(O)cc1,1.2µM*,i,-28,?,i
COc1ncccc1C(=O)NC1CCCc2c1cnn2-c1cc(C)cc(C)c1 (stereo not drawn),-3%,?,-56*,9%,i
Cc1ccc(NC(=O)CCl)c(C)c1,?,16µM*,-99*,?,?
CCN(CC)c1ccc(C=O)c(OC)c1,12%,i,-3,1%,i
O=C(CSc1ccc2nnc(-c3cccc(F)c3)n2n1)NCc1ccco1,-4%,i,6,12%,16µM*
CCOc1ccc2c(c1)C(C)=CC(C)(C)N2S(=O)(=O)c1ccc(F)cc1,?,7.3µM*,143,?,?
COc1ccc(-c2cc(C(=O)Nc3c(C)nn(Cc4ccc(Cl)cc4)c3C)no2)cc1,?,i,38,16µM*,?
O=C(NCC1CCCO1)c1c(O)nc2sccn2c1=O (stereo not drawn),-6%,i,20,-18%,i
CCc1ccc(NC(=O)CSc2nnc(-c3n[nH]c4ccccc34)n2-c2ccccc2)cc1,2%,i,4,?,i
CCOc1ccc(NC(=O)CCS(=O)(=O)c2cccc3nonc23)cc1,nt,i,nt,nt,i
O=C(CSc1ncn[nH]1)Nc1ccc(Cl)c(Cl)c1,-12%,i,-52*,-2%,i
COc1cccc(/C=C2/SC(=S)N(CCCC(=O)Nc3ccc(O)cc3)C2=O)c1,?,i,-85*,8%,?
Cc1ccc(C)c(NC(=O)CSc2nc3c(c(=O)n2C)SC(C)C3)c1 (stereo not drawn),0%,i,22,0%,i
S=C(NCC1CCCCC1)Nc1ccc(Oc2ccccc2)cc1,0%,?,-77*,18µM*,?
C=CC[C@@H](CC(=O)OC(C)(C)C)C(=O)OC[C@H]1CCCN1C(=O)[C@@H](CC=C)CC(=O)N(CCO)Cc1ccccc1,0%,i,-62*,?,i
C=CC(=O)Nc1cccc(Nc2nc(N[C@H]3CC[C@H](N(C)C)CC3)nc3c2ncn3C(C)C)c1,?,18µM*,0,?,i
SMILES,SW480 rereplic,KB-3-1 cytotox,IL-1B inflam inh,MCF10A rereplic,KB-V1 cytotox
O=C(C1CCN(S(=O)(=O)c2ccc(Cl)cc2)CC1)N1CCC1,-6%,i,-1,-1%,i
CCc1ccc(OCC(=O)c2c(O)c3ccccc3oc2=O)cc1,9%,i,14,?,i
COc1ccc(OC)c(NC(=O)CCCCCn2nnc3ccccc3c2=O)c1,-14%,i,10,-2%,i
Cc1ccc2c(C)ccc(O)c2n1,0%,?,-18,21µM*,i
O=[N+]([O-])c1ccc(/C=N/Nc2ccnc3cc(Cl)ccc23)o1,3.7µM*,i,-94*,12%,i
COCC(C)n1c(SCC(=O)N2CCc3ccccc3C2)nc2ccccc2c1=O (stereo not drawn),-2%,i,-24,-1%,i
